# This is part of a sample that, as a whole, favours compounds with a hit. Of some 83,000 tested, about 20% had one in any assay.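 For each line, cells grew in 96-well plates with the test compound present at a single concentration for 48 hours.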 Activity calls are given as the source filed them.
# Tested on: CAKI-1 renal
# Test: NCI-60 one-dose screen, 48 h (100 = growth as untreated, 0 = no growth, -100 = all killed)
# Details: 10 µM unless noted
# Method: Growth inhibition of the CAKI-1 human tumor cell line is measured as a screen for anti-cancer activity. Cells are grown in 96 well plates and exposed to the test compound for 48 hours. Compounds are tested at a single concentration, which is 10^-5 M for most compounds. The reported endpoint is percent growth (GI% or GIPRCNT), where numbers from 0 - 100% represent growth inhibition, and numbers from -100% - 0 represent cell death. For example, a value of 40 represents 60% growth inhibition. A value of 0 means no net growth occurred over the course of the experiment. A value of -40 indicates 40% of cells at the beginning of the experiment died by the end of the experiment. A value of -100 means all cells are dead at the end of the experiment.
# NCI-60 Human Tumor Cell Lines Screen was performed using the standard one-dose NCI protocol, which is described in more detail at https://dtp.cancer.gov/discovery_development/nci-60/default.htm.
# Compounds with GIPRCNT values below 10 were considered active. Activity score was based on GIPRCNT using the following formula: […]
# Score is 0 for GIPRCNT values of 100 or above, 50 for GIPRCNT values of 0, and 100 for GIPRCNT values of -100.
row,SMILES,growth
1,Nc1ccccc1NC(=O)c1ccc(CN2CCC/C(=C\c3ccccn3)C2=O)cc1,17.7% (inactive)
2,O=C1CNCCN1,93.1% (inactive)
3,Cc1csc(Nc2nc(-c3cccc(Br)c3)nc(C(Cl)(Cl)Cl)n2)n1,21.6% (inactive)
4,CCc1ccc(-c2ccc(Nc3ccccc3)nn2)cc1S(N)(=O)=O,92.6% (inactive)
5,CC1(C)C(=O)/C(=C\c2ccccn2)C[C@]2(C)[C@H]3CC[C@@H]4[C@@H](C(=O)/C=C/c5ccccn5)CC[C@@]4(C)[C@]3(C)CC[C@@H]12,-20.3% (active)
6,CN(C)c1ccc(-c2ccc(-c3ccc(C(=N)N)c(F)c3)s2)cc1,-87.9% (active)
7,COC(=O)C(Cc1ccccc1)n1cc(COc2nc(Cl)nc(Nc3ccc(Cl)cc3)n2)nn1 (stereo not given),92.1% (inactive)
8,Nc1c2c(nc3ccc(Br)cc13)CC(c1ccccc1)CC2=O (stereo not given),47.2% (inactive)
9,CC1(C)C(=O)/C(=C\c2cccnc2)C[C@]2(C)[C@H]3CC[C@@H]4[C@@H](C(=O)/C=C/c5ccncc5)CC[C@@]4(C)[C@]3(C)CC[C@@H]12,28.4% (inactive)
10,CCN1CCN(C(=O)[C@@]2(C)CC[C@]3(C)CC[C@]4(C)C(=CC(=O)[C@@H]5[C@@]6(C)CC[C@H](OC7C[C@@H](O)[C@@H](O)C(C)O7)C(C)(C)[C@@H]6CC[C@]54C)[C@@H]3C2)CC1 (stereo not given in full),89.4% (inactive)
11,COC(=O)[C@]12CC[C@@H](C)[C@H](C)[C@@H]1C1=CC[C@@H]3[C@@]4(C)C[C@@H](OC(C)=O)[C@H](OC(C)=O)[C@@](C)(COC(C)=O)[C@@H]4[C@H](O)C[C@@]3(C)[C@]1(C)CC2,11.6% (inactive)
12,CC(=O)OCCCCCCn1c2ccccc2c2c3c(c4c5ccccc5n(C)c4c21)C(=O)N(O)C3=O,4.21% (active)
13,Nc1c(C(=O)Nc2c(Cl)cccc2Cl)sc2nc3c(cc12)C(=O)CCC3,41.5% (inactive)
14,Cc1cc(C)nc(NC(N)=NCCc2ccccc2)n1,93.6% (inactive)
15,CN(C)CCCCC(C(=O)CBr)(c1ccccc1)c1ccccc1,-23.5% (active)
16,O=C(NCN1C(=O)c2cccc3cccc(c23)C1=O)N1CCC(Cc2ccccc2)CC1,82.9% (inactive)
17,CC1(c2ccccc2)OC1C(=O)O (stereo not given),94% (inactive)
18,C[C@H]1[C@@H]2[C@H]3CC[C@@H]4[C@@]5(C)Cc6c([nH]c7ccccc67)C(C)(C)[C@@H]5CC[C@@]4(C)[C@]3(C)CC[C@]23CO[C@]1(C)[C@@H](C(=O)/C=C/c1ccccn1)C3,63% (inactive)
19,CCC(=O)c1c(C)[nH]c(C)c1C,46.4% (inactive)
20,COC(=O)[C@]12CC[C@@H](C)[C@H](C)[C@@H]1C1=CC(=O)[C@@H]3[C@@]4(C)C[C@@H](OC(C)=O)[C@H](OC(C)=O)[C@@](C)(COC(C)=O)[C@@H]4C(=O)C[C@@]3(C)[C@]1(C)CC2,30.5% (inactive)

row,SMILES,growth
1,N=c1c(S(=O)(=O)c2ccccc2)cc2c(=O)n3ccccc3nc2n1C1CCCC1,64.6% (inactive)
2,CC(C)/C=C/CC[C@](C)(O)[C@H]1CC[C@]2(C)[C@@H]1CC[C@@H]1[C@@]3(C)C/C(=C/c4cccc(C(F)(F)F)c4)C(=O)C(C)(C)[C@@H]3CC[C@]12C,64.3% (inactive)
3,COc1cccc(-c2nn(-c3ccccc3)cc2-c2ccnc(NCCNS(=O)(=O)c3cccc(F)c3)c2)c1,35.9% (inactive)
4,CC(C)(C)c1[nH]nc2c1C(c1cc3ccccc3[nH]c1=O)Nc1cc(C(=O)OCc3ccccc3)ccc1N2 (stereo not given),54.6% (inactive)
5,Cc1ccnc2c(OCc3ccccc3)cccc12,86.1% (inactive)
6,O=C(NO)c1ccc(Cn2c(=O)n(CCc3ccc(O)cc3)c(=O)c3ccccc32)cc1,95.2% (inactive)
7,Cc1ccc(-c2nc([P+](c3ccccc3)(c3ccccc3)c3ccccc3)c(N3CCOCC3)o2)cc1,13.1% (inactive)
8,C=C(C)[C@@H]1CC[C@]2(/C=N/Nc3ccncc3)CC[C@]3(C)[C@H](CC[C@@H]4[C@@]5(C)CCCNC(C)(C)[C@@H]5CC[C@]43C)[C@@H]12,74.7% (inactive)
9,Oc1cccc2oc(=S)[nH]c12,120% (inactive)
10,Cn1cc(-c2csc(-c3c[nH]c4ccc(F)cc34)n2)c2cccnc21,36.9% (inactive)
11,CC1c2ccccc2N(S(=O)(=O)c2ccccc2)C1C (stereo not given),74.5% (inactive)
12,Cc1ccccc1-c1nc(C(Cl)Cl)nc2cc(-c3ccccc3)nn12,44.8% (inactive)
13,Cc1ccc(NC2CC(=O)N(c3c(C)cc(C)cc3C)C2=O)c(C)c1 (stereo not given),95.6% (inactive)
14,O=C1CN(c2ccccc2)C(=O)C1C(=O)Nc1ccc(Cl)c(Cl)c1 (stereo not given),-2.42% [100 µM] (active)
15,CC1(C)c2ccccc2C(=O)C1(Br)Cc1ccccc1 (stereo not given),50.5% (inactive)
16,COc1ccc(-c2cc(-c3c(C)oc4cc5occc5c(OC)c4c3=O)nc(N)c2C#N)cc1OC,38.9% (inactive)
17,CCN1CCN(C(=O)[C@]23CCC(C)(C)C[C@@H]2C2=CC[C@@H]4[C@@]5(C)C/C(=C/c6cccnc6)C(=O)C(C)(C)[C@@H]5CC[C@@]4(C)[C@]2(C)CC3)CC1,31.5% (inactive)
18,Nc1ccc(Cl)cn1,90.5% (inactive)
19,NCCNc1nc(-c2ccccc2)nc2nc(-c3ccccc3)oc12,73.9% (inactive)
20,COc1cc(NC(C)CN(CC(C)C)C(C)C)c2ncccc2c1 (stereo not given),98.6% (inactive)
